Measured values reported in paper PMC5540273 (PLoS ONE, 2017).

What follows are molecules tested on T1, CDK11. Details: concentration: 1 μM,replicates: in singlicate; n = 1.
T1 construct: gene CDK19
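Note: KINOMEscan kinase panel screen.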

Row | Compound | %Inh [%]
1 | O=C(Nc1cccc(C(F)(F)F)c1)c1cccc(Oc2ccc3nccn3n2)c1 | 0
2 | O=c1[nH]cc(-c2ccc(O)cc2)c2sc(-c3ccncc3)cc12 [GSK1033723] | 0
3 | Cc1nnc(-c2ccc3occ(-c4ccc(S(C)=O)cc4)c3n2)o1 (centres unmarked) | 0
4 | Cl.Cl.NC[C@H](CC1CCCCC1)NC(=O)c1ccc(-c2ccnc3[nH]ccc23)s1 [GSK1581428] | 4
5 | CCNCC(Cc1ccccc1)NC(=O)c1cc(Br)c(-c2ccnc3[nH]ccc23)s1.Cl.Cl (centres unmarked) [GSK1383280] | 39
6 | COc1cc2nccc(Nc3ccc(Oc4ccccc4)cc3)c2cc1OC.Cl [GI261656] | 0
7 | O=C(NCC1CC1)c1ccc(-c2cc(C(=O)NC3CC3)ccc2F)cc1 [GW810445] | 32
8 | NC(=O)Nc1sc(-c2ccc(F)cc2)cc1C(N)=O [GW789449] | 0
9 | C[C@@H](Oc1cc(-n2cnc3cc(-c4ccncc4)ccc32)sc1C(N)=O)c1ccccc1Cl [GSK479719] | 0
10 | OCCn1cc(-c2cnc3nnn(Cc4ccc5ncccc5c4)c3n2)cn1 | 0
11 | Cn1ccc2ncnc(Oc3ccc(NC(=O)Nc4cncc(C(F)(F)F)c4)c(Cl)c3)c21 | 97.7
12 | COC(=O)c1cccc(NC(=O)NC2CCN(c3ccnc(NCc4ccc(F)cc4)n3)CC2)c1 [GSK1379860] | 12
13 | Cc1n[nH]c2cc(Nc3ccnc(Nc4cccc(CN5CCOCC5)c4)n3)ccc12 [GW682569] | 19
14 | FC(F)(F)c1cc(Br)cc(Nc2nccc(-c3cnn4ncccc34)n2)c1 [GW810578] | 0
15 | Cn1ccc2ncnc(Oc3ccc(NC(=O)Nc4cccc(C(F)(F)F)c4)c(F)c3)c21 | 99.3
16 | COc1cc2ncn(-c3cc(OCC4CCCCC4)c(C(N)=O)s3)c2cc1OC [GSK204559] | 12
17 | CN1CCN(CCNc2nc3cc(Oc4ccc(NC(=O)Nc5cc(C(F)(F)F)ccc5F)cc4)ccc3[nH]2)CC1.Cl.Cl [GW768504] | 47
18 | CS(=O)c1ccc(-c2coc3ccc(-c4n[nH]c(=O)o4)cc23)cc1 (centres unmarked) | 96.9
19 | CN(c1cccc(CNc2nc(Nc3ccc4c(c3)CC(=O)N4)ncc2C(F)(F)F)c1)S(C)(=O)=O | 0

Row | Compound | %Inh [%]
20 | C[C@@H](Oc1cc(-n2cnc3ccc(-c4ccncc4)cc32)sc1C(N)=O)c1ccccc1Cl [GSK483724] | 73
21 | c1ccc(Oc2ccc(Nc3ccnc4ccc(-c5ccccn5)cc34)cc2)cc1 [GW407034] | 12
22 | COc1cc(Nc2nccc(N3CCC(NC(=O)c4cccc(C#N)c4)C3)n2)cc(OC)c1OC (centres unmarked) [GSK1379751] | 12
23 | COC(=O)Nc1nc2cc(Oc3ccc(NC(=O)Nc4cc(C(F)(F)F)ccc4Cl)cc3)ccc2[nH]1.Cl [GW697465] | 66
24 | COc1cccc(OC)c1C(=O)Nc1cccc(-c2nn3ccccc3c2-c2ccnc(Nc3cccc(F)c3)n2)c1 [GSK361065] | 0
25 | C[C@@H](Oc1cc(-n2cnc3cc(-c4cnn(C)c4)ccc32)sc1C(N)=O)c1ccccc1Cl [GSK580432] | 28
26 | O=C(Nc1ccc(Oc2ccc3nc(NC(=O)C4CC4)cn3n2)c(F)c1)c1cccn(-c2ccccc2)c1=O | 28
27 | Cn1cc(-c2cccc3c(N)c(C(N)=O)nnc23)cn1 | 19
28 | Cc1ccc2c(-c3ccnc(Nc4ccc(C(F)(F)F)cc4)n3)cnn2n1 [GW819776] | 0
29 | Cl.Nc1n[nH]c2cc(-c3ccccn3)ccc12 [GSK2189892] | 2
30 | C[C@@H]1CNc2c(sc3ccc4nc(-c5ccc(O)cc5)ccc4c23)C(=O)N1 | 37
31 | CC(=O)Nc1nc2cnc(Nc3cc(NC(=O)c4cccc(CC(C)(C)C#N)c4)ccc3C)nc2s1 | 79
32 | CC(C)S(=O)(=O)N1CCN(Cc2ccc3c(c2)nc(NC(=O)c2ccsc2)n3C[C@H](O)c2ccccc2)CC1 [GW635815] | 6
33 | Cn1ccc2ncnc(Oc3ccc(NC(=O)Nc4ccnc(C(F)(F)F)c4)c(Cl)c3)c21 | 98
34 | O=C1NCCc2[nH]c(-c3ccncc3)cc21 | 22
35 | Cc1ccc(C(=O)Nc2ccc(Oc3ccc4nc(NC(=O)C5CC5)cn4c3)c(F)c2)c(=O)n1-c1ccccc1 | 88
36 | Cc1ccc(Nc2ccnc(Nc3ccc4c(c3)CS(=O)(=O)C4)n2)cc1O.Cl [GW579362] | 0
37 | CN(c1ccccc1CNc1nc(Nc2ccc3c(c2)CC(=O)N3)ncc1C(F)(F)F)S(C)(=O)=O | 0

The molecules below were run on CDK2. Details: concentration: 1 μM,replicates: in singlicate; n = 1.

Row | Compound | %Inh [%]
38 | O=C(Nc1cccc(C(F)(F)F)c1)c1cccc(Oc2ccc3nccn3n2)c1 | 11
39 | O=c1[nH]cc(-c2ccc(O)cc2)c2sc(-c3ccncc3)cc12 [GSK1033723] | 0
40 | Cc1nnc(-c2ccc3occ(-c4ccc(S(C)=O)cc4)c3n2)o1 (centres unmarked) | 6
41 | Cl.Cl.NC[C@H](CC1CCCCC1)NC(=O)c1ccc(-c2ccnc3[nH]ccc23)s1 [GSK1581428] | 11
42 | CCNCC(Cc1ccccc1)NC(=O)c1cc(Br)c(-c2ccnc3[nH]ccc23)s1.Cl.Cl (centres unmarked) [GSK1383280] | 0
43 | COc1cc2nccc(Nc3ccc(Oc4ccccc4)cc3)c2cc1OC.Cl [GI261656] | 0
44 | O=C(NCC1CC1)c1ccc(-c2cc(C(=O)NC3CC3)ccc2F)cc1 [GW810445] | 0
45 | NC(=O)Nc1sc(-c2ccc(F)cc2)cc1C(N)=O [GW789449] | 0
46 | C[C@@H](Oc1cc(-n2cnc3cc(-c4ccncc4)ccc32)sc1C(N)=O)c1ccccc1Cl [GSK479719] | 42
47 | OCCn1cc(-c2cnc3nnn(Cc4ccc5ncccc5c4)c3n2)cn1 | 0
48 | Cn1ccc2ncnc(Oc3ccc(NC(=O)Nc4cncc(C(F)(F)F)c4)c(Cl)c3)c21 | 0
49 | COC(=O)c1cccc(NC(=O)NC2CCN(c3ccnc(NCc4ccc(F)cc4)n3)CC2)c1 [GSK1379860] | 0
50 | Cc1n[nH]c2cc(Nc3ccnc(Nc4cccc(CN5CCOCC5)c4)n3)ccc12 [GW682569] | 0
51 | FC(F)(F)c1cc(Br)cc(Nc2nccc(-c3cnn4ncccc34)n2)c1 [GW810578] | 39
52 | Cn1ccc2ncnc(Oc3ccc(NC(=O)Nc4cccc(C(F)(F)F)c4)c(F)c3)c21 | 7
53 | COc1cc2ncn(-c3cc(OCC4CCCCC4)c(C(N)=O)s3)c2cc1OC [GSK204559] | 0
54 | CN1CCN(CCNc2nc3cc(Oc4ccc(NC(=O)Nc5cc(C(F)(F)F)ccc5F)cc4)ccc3[nH]2)CC1.Cl.Cl [GW768504] | 0
55 | CS(=O)c1ccc(-c2coc3ccc(-c4n[nH]c(=O)o4)cc23)cc1 (centres unmarked) | 0
56 | CN(c1cccc(CNc2nc(Nc3ccc4c(c3)CC(=O)N4)ncc2C(F)(F)F)c1)S(C)(=O)=O | 6

Row | Compound | %Inh [%]
57 | C[C@@H](Oc1cc(-n2cnc3ccc(-c4ccncc4)cc32)sc1C(N)=O)c1ccccc1Cl [GSK483724] | 30
58 | c1ccc(Oc2ccc(Nc3ccnc4ccc(-c5ccccn5)cc34)cc2)cc1 [GW407034] | 0
59 | COc1cc(Nc2nccc(N3CCC(NC(=O)c4cccc(C#N)c4)C3)n2)cc(OC)c1OC (centres unmarked) [GSK1379751] | 0
60 | COC(=O)Nc1nc2cc(Oc3ccc(NC(=O)Nc4cc(C(F)(F)F)ccc4Cl)cc3)ccc2[nH]1.Cl [GW697465] | 37
61 | COc1cccc(OC)c1C(=O)Nc1cccc(-c2nn3ccccc3c2-c2ccnc(Nc3cccc(F)c3)n2)c1 [GSK361065] | 0
62 | C[C@@H](Oc1cc(-n2cnc3cc(-c4cnn(C)c4)ccc32)sc1C(N)=O)c1ccccc1Cl [GSK580432] | 26
63 | O=C(Nc1ccc(Oc2ccc3nc(NC(=O)C4CC4)cn3n2)c(F)c1)c1cccn(-c2ccccc2)c1=O | 0
64 | Cn1cc(-c2cccc3c(N)c(C(N)=O)nnc23)cn1 | 17
65 | Cc1ccc2c(-c3ccnc(Nc4ccc(C(F)(F)F)cc4)n3)cnn2n1 [GW819776] | 15
66 | Cl.Nc1n[nH]c2cc(-c3ccccn3)ccc12 [GSK2189892] | 0
67 | C[C@@H]1CNc2c(sc3ccc4nc(-c5ccc(O)cc5)ccc4c23)C(=O)N1 | 0
68 | CC(=O)Nc1nc2cnc(Nc3cc(NC(=O)c4cccc(CC(C)(C)C#N)c4)ccc3C)nc2s1 | 15
69 | CC(C)S(=O)(=O)N1CCN(Cc2ccc3c(c2)nc(NC(=O)c2ccsc2)n3C[C@H](O)c2ccccc2)CC1 [GW635815] | 0
70 | Cn1ccc2ncnc(Oc3ccc(NC(=O)Nc4ccnc(C(F)(F)F)c4)c(Cl)c3)c21 | 0
71 | O=C1NCCc2[nH]c(-c3ccncc3)cc21 | 1
72 | Cc1ccc(C(=O)Nc2ccc(Oc3ccc4nc(NC(=O)C5CC5)cn4c3)c(F)c2)c(=O)n1-c1ccccc1 | 1
73 | Cc1ccc(Nc2ccnc(Nc3ccc4c(c3)CS(=O)(=O)C4)n2)cc1O.Cl [GW579362] | 89
74 | CN(c1ccccc1CNc1nc(Nc2ccc3c(c2)CC(=O)N3)ncc1C(F)(F)F)S(C)(=O)=O | 58
